± gives the standard deviation of the averaged measurements.
Assays:
Conditions in all cases: concentration: 10 µM; 24 h
HCC1569 [1] = test: cell number relative to DMSO (% of DMSO); higher = more cells (less growth inhibition / toxicity)
How it was run: (§1)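 HCC1569 and TDF cells (800 per well, 384-well plates, RPMI with 10% FBS) were treated with compounds at 10 µM for 24 h at 37 °C, in triplicate. Cells were fixed in 3.7% formaldehyde and stained with a rabbit anti-H1.0 antibody, an AlexaFluor 647 secondary and DAPI; six fields per well were imaged at ×10. H1.0 nuclear intensity or cell number is expressed as percent of the plate DMSO control, taking the median of replicates. HCC1569 values were smoothed for positional effects.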

TDF [2] = test: as above
How it was run: as §1

TDF [3] = test: H1.0 immunofluorescence intensity relative to DMSO (% of DMSO); higher = stronger H1.0 induction, active = 120 or more
How it was run: as §1

HCC1569 [4] = test: H1.0 immunofluorescence intensity relative to DMSO (% of DMSO); higher = stronger H1.0 induction, active = 140 or more
How it was run: as §1
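Wherever H1.0 immunofluorescence intensity relative to DMSO is given: TDF is a line of transformed human dermal fibroblasts of mesenchymal origin.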
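Wherever cell number relative to DMSO is given: TDF denotes transformed human dermal fibroblasts of mesenchymal origin.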

SMILES	cell number (HCC1569 [1])	cell number (TDF [2])	H1.0 immunofluorescence intensity (TDF [3])	H1.0 immunofluorescence intensity (HCC1569 [4])
Cl.NCC(O)c1ccc(O)cc1 (racemic)	99.3	106	93.6 (inactive)	93.1 (inactive)
Br.CN1C2CC(OC(=O)C(CO)c3ccccc3)CC1C1OC12 (single isomer, unassigned; (-)) [(-)-Scopolamine hydrobromide]	100	104	97.6 (inactive)	103 (inactive)
CCN1CC2(COC)C(O)CC(OC)C34C5CC6(O)C(OC)C(O)C(OC(C)=O)(C5C6OC(=O)c5ccccc5)C(C(OC)C23)C14 (configuration not stated) [Aconitine]	99.9	97.3	96.5 (inactive)	94.5 (inactive)
Cl.Cl.Cn1cnc(CCN)c1 [1-Methylhistamine dihydrochloride]	98.1	110	86.4 (inactive)	95.3 (inactive)
O=C1CCCN1CC#CCN1CCCC1 [Oxotremorine]	101	109	88.5 (inactive)	102 (inactive)
CNC1CC2OC(C)(C1OC)n1c3ccccc3c3c4c(c5c6ccccc6n2c5c31)C(=O)NC4 (configuration not stated) [Staurosporine, Streptomyces sp.]	56.3 ± 58	47.9 ± 67	149 (active)	84.1 (inactive)
COc1cc2c(cc1O)CCNC2C (configuration not stated) [Salsoline]	100	104	91 (inactive)	95.5 (inactive)
O=c1[nH]c2ccccc2n1CCCN1CCC(n2c(=O)[nH]c3cc(Cl)ccc32)CC1 [Domperidone]	97.7	98.7	94.7 (inactive)	109 (inactive)
COc1ccc2c3c1OC1C(=O)CCC4(O)C(C2)N(CC2CC2)CCC314.Cl (single isomer, unassigned; (-)) [(-)-3-Methoxynaltrexone hydrochloride]	104	109	88.4 (inactive)	86.7 (inactive)
CCC1(O)C(=O)OCc2c1cc1n(c2=O)Cc2cc3ccccc3nc2-1 [(S)-(+)-Camptothecin]	54.2	26.9	126 (active)	114 (inactive)
CC(=O)OC1C(=O)C2(C)C(O)CC3OCC3(OC(C)=O)C2C(OC(=O)c2ccccc2)C2(O)CC(O)C(C)=C1C2(C)C (configuration not stated) [Baccatin III]	105	112	111 (inactive)	105 (inactive)
COc1cc(CC(C)N)c(OC)cc1I.Cl (racemic)	101	109	91.3 (inactive)	88.9 (inactive)
Cc1cccc(C)c1NC1=NCCCS1 [Xylazine]	106	106	95.4 (inactive)	106 (inactive)
Cl.Oc1ccc2c3c1OC1C(O)CCC4(O)C(C2)N(CC2CCC2)CCC314 (configuration not stated) [Nalbuphine hydrochloride]	105	104	92.6 (inactive)	88.2 (inactive)
O=C(O)CC[N+](=O)[O-] [3-Nitropropionic acid]	103	109	89.6 (inactive)	84.9 (inactive)
Cc1ccccc1-n1c(Cn2cnc3c(N)ncnc32)nc2cccc(C)c2c1=O	90.8	99.7	91.9 (inactive)	102 (inactive)
N#CC(C#N)=Cc1ccc([N+](=O)[O-])c(O)c1 [Tyrphostin AG 126]	99.1	111	102 (inactive)	103 (inactive)
CC(C)NCC(O)c1ccc(N)c(C#N)c1 (configuration not stated) [Cimaterol]	103	108	87.7 (inactive)	102 (inactive)
C=CCN1CC(C(=O)N(CCCN(C)C)C(=O)NCC)CC2c3cccc4[nH]cc(c34)CC21 (configuration not stated) [Cabergoline]	109	102	96.1 (inactive)	102 (inactive)
NCCN(CCN)N(O)N=O [1,1-bis(2-aminoethyl)-2-hydroxy-3-oxotriazane]	99.5	97.5	93.1 (inactive)	95 (inactive)
C1CCc2nnnn2CC1 [Pentylenetetrazole]	102	113	99 (inactive)	98.1 (inactive)
CC12CCC(O)CC1CCC1C2CCC2(C)C(C3=CC(=O)OC3)C(O)CC12O (configuration not stated) [Gitoxigenin]	104	73.1	103 (inactive)	81.4 (inactive)
CCC1C=CC=CCC(C)C(O)C(C)(O)C(=O)C(C)C(O)C(C)C(=O)C(C)C(O)C(C)C=CC(=O)OC2C(C)C(CC1)OC1(CCC(C)C(CC(C)O)O1)C2C (configuration not stated) [Oligomycin A]	79.8 ± 16	87 ± 27	93.9 (inactive)	114 (inactive)

From the supplement of paper PMC7156485
